# Measured values taken from PubChem BioAssay (NCATS).
# Records with an inconclusive call do not appear. The source made the active and inactive calls. Unless noted, calls follow the shape of the dose curve; as a rule, active = well fitted curve in the direction sought with a large enough effect; inconclusive = small, poorly fitted or top-dose-only effect, or another doubt; inactive = no such curve, though single readings can be large; an effect the other way counts as inactive or inconclusive.
# What was measured:
# [1] = Primary qHTS for inhibitors of nuclear receptor binding SET domain protein 2 (NSD2) in an isogenic RCH-ACV NSD2 p.E1099K mutant (9B) (AID 1645876); also: potency is read from the fitted curve at half-maximal effect; nearly all actives have a fitted effect of over 70% in size
# [2] = Primary qHTS for inhibitors of nuclear receptor binding SET domain protein 2 (NSD2) in an RCH-ACV wild type WT cells (2C) (AID 1645877); also: potency is read from the fitted curve at half-maximal effect; nearly all actives have a fitted effect of over 70% in size
# [3] = molecular target: Glutathione peroxidase 1 (Homo sapiens) (UniProt P07203); assay: Primary qHTS Assay for Inhibitors of Recombinant Selenoprotein Glutathione Peroxidase 1 (GPX1) (AID 1845191); also: % is scaled to controls: 0 for no effect and ±100 for the full control effect; nearly all actives have a fitted effect of over 65% in size
# Method in brief: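 GR-coupled readout: NADPH consumption tracked by fluorescence, ex 340/em 450 nm, at t=0 and after 15 min at RT. Final mix 10 nM GPX1, 1 mM GSH, 0.5 mM CHP, 0.5 mM NADPH, 100 nM GR, 0.01% BSA, following 30 min enzyme–compound preincubation.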
# [4] = molecular target: Phospholipid hydroperoxide glutathione peroxidase GPX4 (Homo sapiens) (UniProt P36969); assay: Primary qHTS Assay for Inhibitors of Recombinant Selenoprotein Glutathione Peroxidase 4 (GPX4) (AID 1845192); details: outcome: dose series up to 50 µM unless noted; also: nearly all actives have a fitted effect of over 65% in size
# Method in brief: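 Steps: GPX4 plus compound, 30 min RT; add GR/GSH/NADPH master mix; start with cumene hydroperoxide; read 340/450 nm fluorescence at 0 and 15 min. Finals were 200 nM GPX4, 1 mM GSH, 0.5 mM CHP, 0.5 mM NADPH, 100 nM GR.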
# [5] = qHTS drug screen for cell cycle checkpoint inhibitors in PARPi-resistant BRCA-mutant ovarian cancer cell lines. (AID 1963452; calls by dose curve); details: PEO1/OlaR viability, CellTiter-Glo luminescence, 96 h, stronger effect = lower value
# Method in brief: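 PEO1, PEO4 and PEO1/OlaR ovarian cancer cells, 600 per well, exposed 96 h at 37C to a dilution series. Viability read by CellTiter-Glo luminescence, normalized to DMSO and empty wells; activity summarized as Z-AUC.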
# [6] = molecular target: Lysosomal alpha-glucosidase (Homo sapiens) (UniProt P10253); assay: Confirmation of Inhibitors and Activators of Purified Human alpha-Glucosidase (AID 2115; active = well fitted curve in either direction with a large enough effect)
# Method in brief: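 Fluorogenic 4-MU-substrate hydrolysis (400 uM substrate, 4 nM human enzyme) over 20 min at room temperature, pH 5.0 citrate buffer plus 0.005% Tween-20; NaOH/glycine stop, then ex 365/em 440 nm read. Titration up to 77 uM; Hill-equation AC50, normalized to no-enzyme and full-activity controls.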
# [7] = molecular target: Lysosomal acid glucosylceramidase (Homo sapiens) (UniProt P04062); assay: Glucocerebrosidase-p2 (AID 348; in the data active = potency below about 10 µM; also: potency is read from the fitted curve at half-maximal effect); details: purified GBA, blue fluorogenic substrate, 40 min
# Method in brief: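 Normal human glucocerebrosidase (0.2 nM) with blue fluorogenic substrate (80 uM final) in citrate/phosphate pH 5.9 with 10mM sodium taurocholate, 0.01% tween-20; 40 min RT, NaOH/glycine stop; fluorescence Ex 365/Em 440; AC50 from a titration from 0.6 nM upwards.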
# [8] = molecular target: Cytochrome P450 1A2 (Homo sapiens) (UniProt P05177); assay: p450-cyp1a2 (AID 410; calls by dose curve; also: potency is read from the fitted curve at half-maximal effect;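 as to activity change, negative = inhibition: -100% = full effect of reference inhibitor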)
# Method in brief: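 Read-out is luminescence from luciferin produced by CYP1A2 demethylation of Luciferin-ME (100uM, at Km). Detection reagent stopped the 60 min NADPH-dependent reaction; signals were normalized to 57 uM furafylline.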
# [9] = molecular target: Glucocorticoid receptor (Homo sapiens) (UniProt P04150); assay: GR-GFP Redistribution (AID 450;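 active = compounds whose dose series gives a full or clear partial fitted curve of increased nuclear translocation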; also: potency is read from the fitted curve at half-maximal effect); details: U2OS GR-GFP nuclear translocation, laser cytometry, 2 h
# [10] = molecular target: Mitogen-activated protein kinase 10 (Mus musculus) (UniProt Q61831); assay: JNK3 AlphaScreen Assay (AID 530; active = well fitted curve in either direction with a large enough effect, not every such curve was filed as active;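 also: kinase came from lysate of stimulated human HepG2 cells; signal reports phosphorylation of biotinylated GST-cJun 1-79 at Ser73 with 10 µM ATP; % is scaled to controls: 0 for no effect and ±100 for the full control effect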)
# Method in brief: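 HepG2 lysate (IL-1b/TNFa pre-activated) + biotin-GST-cJun 1-79 + anti-pSer73 cJun; cpd titration, 15 min RT; ATP 10 uM start; Tris pH 7.6, MgCl2, DTT, vanadate; beads in EDTA buffer; AlphaScreen.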
# [11] = molecular target: 3',5'-cyclic-AMP phosphodiesterase 4B (Homo sapiens) (UniProt Q07343); assay: qHTS Assay for Inhibitors of PDE-IV (AID 607; active = well fitted activation curve with a large enough effect in the main read-out, with a control signal flat, not every such curve was filed as active; also: % of control where 0% means no effect)
# Method in brief: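 ACTOne HEK293 cells carry a modified cAMP-gated CNG channel and express endogenous PDE4; plated 1000 cells/well, compounds up to 22.9 uM final. Membrane-potential dye fluorescence (ex 535/em 590) was read; parental cells received 10 uM forskolin + 100 uM RO 20-1724.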
# [12] = molecular target: Cytochrome P450 3A4 (Homo sapiens) (UniProt P08684); assay: qHTS Assay for Activators of Cytochrome P450 3A4 (AID 885); also: nearly all actives have a fitted effect of over 65% in size
# Method in brief: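 CYP3A4 activity: Luciferin-PPXE O-dealkylation, 25uM substrate, 200mM KPO4, RT throughout. Read-out is luciferase luminescence; higher values reflect activation.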
# [13] = qHTS Assay for Identification of Small Molecule Agonists for Hypoxia Response Element Signaling Pathway (AID 914; active = well fitted activation curve with a large enough effect in the signal ratio, with a control signal flat, not every such curve was filed as active; the % refers to the signal ratio; also: potency is read from the fitted curve at half-maximal effect); details: ME-180 HRE-bla reporter, beta-lactamase ratio, CoCl2, 17 h; activation: stronger effect = higher value
# Method in brief: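 HRE-bla ME-180 cells with beta-lactamase reporter under hypoxia response element, compounds with EC50 CoCl2 for 17 hours at 37 C. CCF4 substrate, 460nm/530nm emission ratio gave %Activity; AC50 from titration series.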
# [14] = molecular target: Dual specificity protein kinase CLK4 (Homo sapiens) (UniProt Q9HAZ1); assay: qHTS Assay for Inhibitors of CDC-like Kinase 4 (Kinase-Glo Assay) (AID 1770); also: % is scaled to controls: 0 for no effect and ±100 for the full control effect; nearly all actives have a fitted effect of over 65% in size
# Method in brief: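 Substrate mix (RS peptide 100 uM, ATP 1 uM) dispensed, compound pinned in, then Clk4 added to 25 nM final. Incubated 4.5 h at RT; Kinase-Glo reagent added, luminescence read after 5 min.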
# [15] = molecular target: Dual specificity protein kinase CLK4 (Homo sapiens) (UniProt Q9HAZ1); assay: qHTS Assay for Inhibitors of CDC-like Kinase 4 (ADP-FP Assay) (AID 1795);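 also: recombinant human CLK4 phosphorylating RS repeat peptide at 1 µM ATP; % is scaled to controls: 0 for no effect and ±100 for the full control effect; nearly all actives have a fitted effect of over 60% in size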
# Method in brief: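 Clk4 6.25 nM; RS peptide 100 uM; ATP 1 uM; 25 mM Tris pH 7.5, 10 mM MgCl2; 1 h reaction. ADP detected via antibody/orange tracer FP displacement; TG003 positive control.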
# [16] = molecular target: Ubiquitin carboxyl-terminal hydrolase 1 (Homo sapiens) (UniProt O94782); assay: Inhibitors of USP1/UAF1: Pilot qHTS (AID 504865);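 also: rhodamine fluorescence freed from ubiquitin-rhodamine substrate followed over time; top concentration of the series differs between compounds; % is scaled to controls: 0 for no effect and ±100 for the full control effect; nearly all actives have a fitted effect of over 35% in size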
# Method in brief: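 In 50mM HEPES pH 7.8 containing 0.5mM EDTA, 1mM TCEP, 0.1 mg/ml BSA and 0.01% Tween-20, 1nM USP1/UAF1 is exposed to compound for 15 min, then Ub-Rho (150nM final) is added and fluorescence is read over time.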
# [17] = Primary qHTS for small molecule stabilizers of the endoplasmic reticulum resident proteome: Secreted ER Calcium Modulated Protein (SERCaMP) assay (AID 1508630); also: % is scaled to controls: 0 for no effect and ±100 for the full control effect
# Method in brief: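 The SH-SY5Y reporter protocol was run at 3 concentrations up to 38.3 uM (primary) or 11 concentrations (follow-up): 16 h compound, 100 nM thapsigargin for 4 h, then extracellular luciferase luminescence.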
# [18] = AP1 Signaling Pathway (AID 357; active = well fitted curve in either direction with a large enough effect, not every such curve was filed as active;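 also: ME-180 reporter cells stimulated with EGF at its EC50 level; % is scaled to controls: 0 for no effect and ±100 for the full control effect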); details: ME-180 AP-1-bla reporter, EGF-induced, beta-lactamase ratio, 5 h; at 7.69 µM (top of the series) unless noted
# Method in brief: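 AP-1-bla ME-180 cells, Opti-MEM + 0.5% dialyzed FBS, plated overnight 37 °C. Cpd titration + EC50 EGF, 5 h 37 °C. CCF4 2.5 h RT; ex 405, em 460/530 ratio → %activity, AC50.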
# [19] = NFAT Signaling Pathway (AID 444; active = well fitted curve in either direction with a large enough effect, not every such curve was filed as active;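 also: carbachol stimulus at about its EC50 of 1 µM final; % is scaled to controls: 0 for no effect and ±100 for the full control effect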); details: Jurkat NFAT-bla M1, carbachol, beta-lactamase ratio, 5 h; at 7.69 µM (top of the series) unless noted
# Method in brief: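 Jurkat cells with NFAT-driven β-lactamase reporter and co-expressed M1 receptor, stimulated with carbachol (final 1 uM, ~EC50), compound titration, 5 h at 37 °C. CCF4 loaded 1 h at RT; 460/530 nm ratio gave %activity and AC50.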
# [20] = Stat Signaling Pathway (AID 446; active = well fitted curve in either direction with a large enough effect, not every such curve was filed as active); details: ME-180 (cervical carcinoma) SIE beta-lactamase reporter, IL-6 stimulated, 5 h; at 7.69 µM (top of the series) unless noted
# Method in brief: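 Compound effects on IL-6-induced STAT reporter activity were measured in ME-180 cells. After overnight culture, cells were co-treated with 40 pM IL-6 for 5 hrs before beta-lactamase substrate loading at room temperature.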
# [21] = molecular target: Glucocorticoid receptor (Homo sapiens) (UniProt P04150); assay: GR-EFC Redistribution (AID 451; calls by dose curve; also: potency is read from the fitted curve at half-maximal effect); details: CHO-K1 GR-EFC translocation, beta-gal luminescence, 2 h
# Method in brief: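 CHO-K1 cells expressing nuclear EA and GR-ED fragments of b-gal; compounds titrated up to 46 uM final, 2 h at 37 C. GR nuclear translocation read as complemented b-gal luminescence after 1 h RT detection.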
# [22] = qHTS Assay for Lipid Storage Modulators (AID 1519; calls by dose curve); details: Drosophila S3 cells, BODIPY lipid droplet/cell ratio, laser cytometry, cells loaded with oleic acid; for activity change, negative = inhibition: at 57.5 µM (top of the series)
# Method in brief: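 Cells seeded at 5,000 per well were treated with compounds over a concentration series and loaded with oleic acid (400 uM, as added). Lipid droplet fluorescence (488 nm excitation, 500-530 nm channel) was read by laser-scanning cytometry and normalized to 20 uM Triacsin C.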
# [23] = molecular target: Cytochrome P450 2D6 (Homo sapiens) (UniProt P10635); assay: qHTS Assay for Inhibitors and Substrates of Cytochrome P450 2D6 (AID 891); also: potency is read from the fitted curve at half-maximal effect; nearly all actives have a fitted effect of over 60% in size
# Method in brief: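 Luminescent read-out of luciferin formed by 5 nM human CYP2D6 demethylating 30 uM Luciferin-ME EGE (Km level) over 60 min at room temperature after NADPH regeneration addition. Data normalized to full inhibition by 1.43 uM quinidine.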
# [24] = measured here: cell count channel max response
# [25] = measured here: lipid channel max response
# Chain of Cytochrome P450 1A2 (Homo sapiens) (P05177 whole entry, looked up): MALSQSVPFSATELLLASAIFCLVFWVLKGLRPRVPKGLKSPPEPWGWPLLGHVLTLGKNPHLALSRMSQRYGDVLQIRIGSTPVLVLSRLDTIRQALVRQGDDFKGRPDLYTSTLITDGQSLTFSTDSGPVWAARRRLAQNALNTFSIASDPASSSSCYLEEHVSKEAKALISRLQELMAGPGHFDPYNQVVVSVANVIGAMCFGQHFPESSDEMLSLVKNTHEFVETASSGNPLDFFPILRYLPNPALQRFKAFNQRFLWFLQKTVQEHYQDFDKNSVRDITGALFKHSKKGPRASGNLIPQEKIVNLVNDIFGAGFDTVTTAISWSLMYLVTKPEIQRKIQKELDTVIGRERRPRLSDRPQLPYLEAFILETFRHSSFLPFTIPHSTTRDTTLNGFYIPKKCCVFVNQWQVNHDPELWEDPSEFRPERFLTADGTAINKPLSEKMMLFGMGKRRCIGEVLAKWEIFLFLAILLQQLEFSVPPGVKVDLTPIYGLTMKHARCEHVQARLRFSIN
# Chain of 3',5'-cyclic-AMP phosphodiesterase 4B (Homo sapiens) (Q07343 whole entry, looked up): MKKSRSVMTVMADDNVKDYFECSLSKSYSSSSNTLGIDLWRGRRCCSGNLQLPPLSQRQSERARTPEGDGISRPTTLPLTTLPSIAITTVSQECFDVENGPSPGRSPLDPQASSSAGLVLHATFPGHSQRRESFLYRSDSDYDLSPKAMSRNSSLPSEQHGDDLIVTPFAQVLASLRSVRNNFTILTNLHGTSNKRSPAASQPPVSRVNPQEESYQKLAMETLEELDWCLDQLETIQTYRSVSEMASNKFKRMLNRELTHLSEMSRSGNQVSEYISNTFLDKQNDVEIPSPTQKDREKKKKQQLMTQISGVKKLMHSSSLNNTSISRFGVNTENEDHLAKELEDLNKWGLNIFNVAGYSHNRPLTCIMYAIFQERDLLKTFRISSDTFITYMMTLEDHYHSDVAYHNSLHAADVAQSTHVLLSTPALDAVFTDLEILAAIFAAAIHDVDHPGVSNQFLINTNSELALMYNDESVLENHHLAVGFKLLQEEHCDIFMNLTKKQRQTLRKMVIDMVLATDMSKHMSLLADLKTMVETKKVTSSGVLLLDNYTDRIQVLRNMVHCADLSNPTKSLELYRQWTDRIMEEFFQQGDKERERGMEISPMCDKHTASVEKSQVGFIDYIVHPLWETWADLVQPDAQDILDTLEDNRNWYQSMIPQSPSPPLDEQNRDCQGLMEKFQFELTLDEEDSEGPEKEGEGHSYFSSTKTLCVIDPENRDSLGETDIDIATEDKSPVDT
# Chain of Glucocorticoid receptor (Homo sapiens) (P04150 whole entry, looked up, the tested form may be a part): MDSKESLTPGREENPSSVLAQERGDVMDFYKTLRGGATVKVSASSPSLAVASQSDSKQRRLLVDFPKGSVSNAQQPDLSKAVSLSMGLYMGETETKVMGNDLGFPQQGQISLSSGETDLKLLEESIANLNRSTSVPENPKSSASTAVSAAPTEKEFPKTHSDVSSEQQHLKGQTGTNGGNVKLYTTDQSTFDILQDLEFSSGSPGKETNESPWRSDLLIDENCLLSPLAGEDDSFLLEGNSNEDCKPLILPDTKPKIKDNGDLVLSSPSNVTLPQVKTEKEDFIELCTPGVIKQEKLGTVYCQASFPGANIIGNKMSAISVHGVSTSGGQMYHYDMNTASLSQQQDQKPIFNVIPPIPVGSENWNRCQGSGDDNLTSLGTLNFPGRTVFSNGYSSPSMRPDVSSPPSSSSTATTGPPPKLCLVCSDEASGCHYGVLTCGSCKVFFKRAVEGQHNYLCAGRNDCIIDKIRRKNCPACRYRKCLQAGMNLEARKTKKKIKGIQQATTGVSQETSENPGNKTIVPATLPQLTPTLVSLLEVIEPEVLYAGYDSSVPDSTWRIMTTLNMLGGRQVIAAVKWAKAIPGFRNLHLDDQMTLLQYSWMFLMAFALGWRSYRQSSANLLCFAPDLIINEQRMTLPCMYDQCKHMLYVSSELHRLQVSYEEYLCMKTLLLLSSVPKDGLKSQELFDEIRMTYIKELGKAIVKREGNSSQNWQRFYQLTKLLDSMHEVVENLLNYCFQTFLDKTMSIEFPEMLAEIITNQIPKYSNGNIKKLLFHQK
# Chain of Dual specificity protein kinase CLK4 (Homo sapiens) (Q9HAZ1 whole entry, looked up): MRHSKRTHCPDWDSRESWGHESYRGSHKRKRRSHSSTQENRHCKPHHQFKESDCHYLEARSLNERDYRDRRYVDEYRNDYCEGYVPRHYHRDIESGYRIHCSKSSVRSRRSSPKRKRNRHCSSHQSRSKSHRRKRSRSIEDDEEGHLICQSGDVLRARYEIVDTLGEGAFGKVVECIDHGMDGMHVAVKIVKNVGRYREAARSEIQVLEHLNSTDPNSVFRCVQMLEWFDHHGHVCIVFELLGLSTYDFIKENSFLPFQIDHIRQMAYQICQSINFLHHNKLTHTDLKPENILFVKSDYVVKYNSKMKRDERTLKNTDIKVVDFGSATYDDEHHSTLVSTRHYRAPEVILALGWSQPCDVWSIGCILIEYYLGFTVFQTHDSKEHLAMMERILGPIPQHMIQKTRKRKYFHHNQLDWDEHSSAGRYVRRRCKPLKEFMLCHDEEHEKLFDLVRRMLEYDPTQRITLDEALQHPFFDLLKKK
# Chain of Ubiquitin carboxyl-terminal hydrolase 1 (Homo sapiens) (O94782 whole entry, looked up): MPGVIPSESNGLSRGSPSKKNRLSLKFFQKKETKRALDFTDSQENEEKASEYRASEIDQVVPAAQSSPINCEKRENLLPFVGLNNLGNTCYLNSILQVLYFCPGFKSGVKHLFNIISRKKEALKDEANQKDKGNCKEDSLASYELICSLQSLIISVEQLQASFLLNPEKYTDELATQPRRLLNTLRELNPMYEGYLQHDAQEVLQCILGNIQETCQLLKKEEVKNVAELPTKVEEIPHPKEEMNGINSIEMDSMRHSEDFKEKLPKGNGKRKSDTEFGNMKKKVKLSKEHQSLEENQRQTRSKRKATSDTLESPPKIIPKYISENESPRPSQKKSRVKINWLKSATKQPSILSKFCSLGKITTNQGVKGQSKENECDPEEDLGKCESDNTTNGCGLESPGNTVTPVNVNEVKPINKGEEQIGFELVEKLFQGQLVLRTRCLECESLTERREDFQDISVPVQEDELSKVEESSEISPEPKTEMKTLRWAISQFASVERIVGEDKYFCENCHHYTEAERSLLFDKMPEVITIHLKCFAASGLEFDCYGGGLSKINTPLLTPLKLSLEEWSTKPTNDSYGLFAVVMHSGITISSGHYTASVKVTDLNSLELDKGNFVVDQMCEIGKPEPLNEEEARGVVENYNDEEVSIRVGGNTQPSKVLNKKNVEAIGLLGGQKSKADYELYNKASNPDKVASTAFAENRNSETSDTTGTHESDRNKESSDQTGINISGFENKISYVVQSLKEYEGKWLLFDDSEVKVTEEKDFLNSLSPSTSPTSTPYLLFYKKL
# Chain of Glutathione peroxidase 1 (Homo sapiens) (P07203 whole entry, looked up): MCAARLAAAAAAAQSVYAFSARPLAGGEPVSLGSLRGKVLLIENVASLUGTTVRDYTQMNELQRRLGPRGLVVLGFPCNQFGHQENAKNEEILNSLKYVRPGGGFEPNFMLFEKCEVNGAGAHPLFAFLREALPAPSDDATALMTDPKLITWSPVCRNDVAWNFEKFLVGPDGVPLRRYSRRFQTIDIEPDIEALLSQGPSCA
# Chain of Phospholipid hydroperoxide glutathione peroxidase GPX4 (Homo sapiens) (P36969 whole entry, looked up): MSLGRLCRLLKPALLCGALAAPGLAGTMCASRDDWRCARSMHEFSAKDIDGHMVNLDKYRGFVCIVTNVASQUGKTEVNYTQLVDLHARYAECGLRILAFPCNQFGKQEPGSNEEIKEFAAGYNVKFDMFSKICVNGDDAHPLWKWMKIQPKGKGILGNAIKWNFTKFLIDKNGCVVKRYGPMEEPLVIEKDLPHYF
# Chain of Lysosomal acid glucosylceramidase (Homo sapiens) (P04062 whole entry, looked up): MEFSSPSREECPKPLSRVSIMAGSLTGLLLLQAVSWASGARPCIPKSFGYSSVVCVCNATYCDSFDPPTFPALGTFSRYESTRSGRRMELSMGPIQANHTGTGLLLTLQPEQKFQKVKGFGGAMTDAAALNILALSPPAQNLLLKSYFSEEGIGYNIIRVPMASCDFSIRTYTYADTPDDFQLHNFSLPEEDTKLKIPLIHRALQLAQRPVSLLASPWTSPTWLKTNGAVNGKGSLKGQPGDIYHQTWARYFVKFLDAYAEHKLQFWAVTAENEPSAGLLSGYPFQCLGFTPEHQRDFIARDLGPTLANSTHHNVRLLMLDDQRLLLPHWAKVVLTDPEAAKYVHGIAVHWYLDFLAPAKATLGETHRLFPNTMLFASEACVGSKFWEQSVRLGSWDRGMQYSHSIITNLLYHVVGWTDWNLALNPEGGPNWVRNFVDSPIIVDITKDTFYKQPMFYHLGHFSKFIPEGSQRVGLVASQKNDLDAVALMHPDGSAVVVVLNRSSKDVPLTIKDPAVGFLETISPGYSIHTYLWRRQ
# Chain of Cytochrome P450 3A4 (Homo sapiens) (P08684 whole entry, looked up): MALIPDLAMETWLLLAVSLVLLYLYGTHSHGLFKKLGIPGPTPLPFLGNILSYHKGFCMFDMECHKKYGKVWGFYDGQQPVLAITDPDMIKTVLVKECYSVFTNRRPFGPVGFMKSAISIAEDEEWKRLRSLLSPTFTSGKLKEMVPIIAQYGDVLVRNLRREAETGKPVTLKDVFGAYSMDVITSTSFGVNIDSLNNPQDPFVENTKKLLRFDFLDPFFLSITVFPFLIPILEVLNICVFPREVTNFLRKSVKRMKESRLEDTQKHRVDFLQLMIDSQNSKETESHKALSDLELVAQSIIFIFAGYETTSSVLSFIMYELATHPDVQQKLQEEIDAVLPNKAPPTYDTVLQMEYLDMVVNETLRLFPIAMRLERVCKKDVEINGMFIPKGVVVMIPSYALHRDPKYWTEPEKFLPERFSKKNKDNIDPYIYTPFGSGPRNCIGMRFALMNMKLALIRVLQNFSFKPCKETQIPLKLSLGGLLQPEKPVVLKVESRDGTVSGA
compound,measurement,setting,value
Nc1nc2c(c(=O)[nH]1)N1CN(c3ccc(C(=O)N[C@@H](CCC(=O)O)C(=O)O)cc3)CC1CN2 (stereo partly specified),Potency,[1],0.833 µM (active)
same,Potency,[2],0.742 µM (active)
same,Potency,[3],inactive
same,Potency,[4],inactive
same,Z-AUC,[5],-1.54 (inactive)
same,Z-AUC,[5]; measured here: PEO1 parental Z-AUC,-1.06
same,Z-AUC,[5]; measured here: PEO4 Z-AUC,-0.345
CC(=O)c1ccc(N2CCN(C(=O)c3ccc4c(c3)CC(=O)N4)CC2)cc1,Potency,[6],inactive
CN1CCN(c2ncc3nc(-c4cccc(C#N)c4)c(=O)n(Cc4ccc(F)cc4)c3n2)CC1,Potency,[7],> 11.4 µM (inactive)
same,Potency,[8],inactive
same,Potency,[9],> 9.22 µM (inactive)
same,outcome,[10],inactive
same,Potency,[11],inactive
same,Potency,[12],inactive
same,Potency,[13],3.16 µM (active)
same,Potency,[14],inactive
same,Potency,[15],inactive
same,Potency,[16],inactive
same,Potency,[17],inactive
COCC(=O)N1CCC2(CC1)CN(Cc1cc(C(F)(F)F)cc(C(F)(F)F)c1)C2,"activity change, negative = inhibition",[18],11% (inactive)
same,Potency,[8],25.1 µM (active)
same,"activity change, negative = inhibition",[19],23.6% (inactive)
same,"activity, negative = inhibition",[20],-2.63% (inactive)
same,Potency,[21],> 46 µM (inactive)
same,outcome,[10],inactive
same,Potency,[11],inactive
same,"activity change, negative = inhibition",[22],-7.21% (inactive)
same,max response,[22]; [24],25.1%
same,max response,[22]; [25],17.9%
same,Potency,[17],inactive
CC(=O)N1CCC2(CC1)CCN(C(=O)Nc1cccc(F)c1)CC2,"activity change, negative = inhibition",[18],-10.4% (inactive)
same,Potency,[8],inactive
same,"activity change, negative = inhibition",[19],8.58% (inactive)
same,"activity, negative = inhibition",[20],-7.06% (inactive)
same,outcome,[10],inactive
same,Potency,[11],inactive
same,Potency,[23],3.16 µM (active)
same,"activity change, negative = inhibition",[22],3% (inactive)
same,max response,[22]; [24],11%
same,max response,[22]; [25],16.9%
same,Potency,[17],inactive
